According to PubChem BioAssay (NCATS):
Records with an inconclusive call do not appear. Unmarked numbers belong to inactive results. Calls of active or inactive are those of the source. Calls come from the whole dose curve; as a rule, active = well fitted curve in the direction sought with a large enough effect; inconclusive = small, poorly fitted or top-dose-only effect, or another doubt; inactive = no such curve, though single readings can be large; an effect the other way counts as inactive or inconclusive.

System: not listed separately
Assay: S16 Schwann cell viability assay (CellTiter-Glo assay) (AID 624031);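 note: cellular ATP luminescence as a viability measure; plate controls were DMSO-treated cells for no effect and cell-free wells for full effect; nearly all actives have a fitted effect of over 70% in size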
Details: S16 rat Schwann cells viability, 24 h; series mostly up to 57.5 µM; activity change, negative = cytotoxicity: at the top concentration
How it was run: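 Luminescent ATP read-out (CellTiter-Glo) after 24 h compound exposure of native S16 rat Schwann cells at 37 °C. Signals were normalized between cell-free wells and DMSO-treated cells, set as 0% activity.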

With O=C(O)[C@@H](O)[C@@H](O)[C@H](O)[C@H](O)CO as the compound, how does the “activity change, negative = cytotoxicity” value read?
The value was 3.83%.

For N[C@@H](Cc1ccccc1)C(=O)O, which “activity change, negative = cytotoxicity” value is on record?
The value was 9.8%.

With C[C@]12CC[C@H]3c4ccc(O)cc4CC[C@@H]3[C@H]1CC[C@@H]2OP(=O)(O)O as the compound, how does the “activity change, negative = cytotoxicity” value read?
Its value is 3.14%.

System: not listed separately
Assay: S16 Schwann cell PMP22 intronic element firefly luciferase assay (AID 624032);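 note: plate controls were DMSO for no effect and PTC124 positive control mean for full effect; nearly all actives have a fitted effect of over 30% in size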
Details: S16 rat Schwann cells, PMP22 element FLuc, 24 h; series mostly up to 57.5 µM; activity change, negative = inhibition: at the top concentration
How it was run: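 Rat S16 Schwann cells stably carrying a PMP22 intronic element-driven Fluc reporter were seeded overnight, then exposed to compounds for 24 h at 37 °C. Luminescence was normalized to PTC124 (positive control) and DMSO (0% activity).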

With O=C(O)[C@@H](O)[C@@H](O)[C@H](O)[C@H](O)CO as the compound, how does the “activity change, negative = inhibition” value read?
The value was -14.4%.

For N[C@@H](Cc1ccccc1)C(=O)O, which “activity change, negative = inhibition” value is on record?
The value was 57.6%.

For C[C@]12CC[C@H]3c4ccc(O)cc4CC[C@@H]3[C@H]1CC[C@@H]2OP(=O)(O)O, which “activity change, negative = inhibition” value is on record?
The value was -6.86%.

System: not listed separately
Assay: qHTS profiling for inhibitors of Plasmodium falciparum proliferation (AID 504749); note: nearly all actives have a fitted effect of over 60% in size; note: potency is the fitted concentration of half-maximal effect;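 for activity, negative = inhibition: 0% = DMSO vehicle and full inhibition = artemisinin control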
Details: P. falciparum in erythrocytes, SYBR Green DNA, 72 h; at 28.7 µM (top of the series); parasite line B
How it was run: (§1)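 Fluorescence of SYBR Green-bound parasite DNA, read at 485/535 nm, served as the growth measure. Infected erythrocytes were cultured with compound 72 h; artemisinin (0.29 uM) and DMSO wells defined the normalization range.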

Which activity, negative = inhibition does the source give for O=C(O)[C@@H](O)[C@@H](O)[C@H](O)[C@H](O)CO here?
Its activity, negative = inhibition is -24%.

With N[C@@H](Cc1ccccc1)C(=O)O as the compound, how does the activity, negative = inhibition read?
Its activity, negative = inhibition is -0.635%.

With C[C@]12CC[C@H]3c4ccc(O)cc4CC[C@@H]3[C@H]1CC[C@@H]2OP(=O)(O)O as the compound, how does the activity, negative = inhibition read?
Its activity, negative = inhibition is 13.6%.

System: 7G8
Assay: as above
Details: P. falciparum in erythrocytes, SYBR Green DNA, 72 h; series mostly up to 28.7 µM; activity, negative = inhibition: at the top concentration
How it was run: as §1

For O=C(O)[C@@H](O)[C@@H](O)[C@H](O)[C@H](O)CO, which Potency is on record?
Its Potency is 2000 nM (active).

Which “activity, negative = inhibition” value does the source give for N[C@@H](Cc1ccccc1)C(=O)O here?
The value was -25%.

With C[C@]12CC[C@H]3c4ccc(O)cc4CC[C@@H]3[C@H]1CC[C@@H]2OP(=O)(O)O as the compound, how does the “activity, negative = inhibition” value read?
Its value is 6.42%.

System: AA1029
Assay: as above
Details: P. falciparum in erythrocytes, SYBR Green DNA, 72 h; series mostly up to 28.7 µM; activity, negative = inhibition: at the top concentration
How it was run: as §1

For O=C(O)[C@@H](O)[C@@H](O)[C@H](O)[C@H](O)CO, which “activity, negative = inhibition” value is on record?
The value was -0.009%.

Which “activity, negative = inhibition” value does the source give for N[C@@H](Cc1ccccc1)C(=O)O here?
Its value is 3.74%.

With C[C@]12CC[C@H]3c4ccc(O)cc4CC[C@@H]3[C@H]1CC[C@@H]2OP(=O)(O)O as the compound, how does the “activity, negative = inhibition” value read?
Its value is 0.604%.

System: C2A
Assay: as above
Details: P. falciparum in erythrocytes, SYBR Green DNA, 72 h; series mostly up to 28.7 µM; activity, negative = inhibition: at the top concentration
How it was run: as §1

For O=C(O)[C@@H](O)[C@@H](O)[C@H](O)[C@H](O)CO, which “activity, negative = inhibition” value is on record?
Its value is -13.3%.

With N[C@@H](Cc1ccccc1)C(=O)O as the compound, how does the “activity, negative = inhibition” value read?
The value was -2.25%.

For C[C@]12CC[C@H]3c4ccc(O)cc4CC[C@@H]3[C@H]1CC[C@@H]2OP(=O)(O)O, which “activity, negative = inhibition” value is on record?
The value was 5.38%.

System: CP185
Assay: as above
Details: P. falciparum in erythrocytes, SYBR Green DNA, 72 h; series mostly up to 28.7 µM; activity, negative = inhibition: at the top concentration
How it was run: as §1

With O=C(O)[C@@H](O)[C@@H](O)[C@H](O)[C@H](O)CO as the compound, how does the “activity, negative = inhibition” value read?
The value was 3.28%.

Which “activity, negative = inhibition” value does the source give for N[C@@H](Cc1ccccc1)C(=O)O here?
The value was 2.37%.

Which “activity, negative = inhibition” value does the source give for C[C@]12CC[C@H]3c4ccc(O)cc4CC[C@@H]3[C@H]1CC[C@@H]2OP(=O)(O)O here?
Its value is 6.09%.

System: CP192
Assay: as above
Details: P. falciparum in erythrocytes, SYBR Green DNA, 72 h; series mostly up to 28.7 µM; activity, negative = inhibition: at the top concentration
How it was run: as §1

Which “activity, negative = inhibition” value does the source give for O=C(O)[C@@H](O)[C@@H](O)[C@H](O)[C@H](O)CO here?
The value was -25.4%.

For N[C@@H](Cc1ccccc1)C(=O)O, which “activity, negative = inhibition” value is on record?
The value was 1.92%.

For C[C@]12CC[C@H]3c4ccc(O)cc4CC[C@@H]3[C@H]1CC[C@@H]2OP(=O)(O)O, which “activity, negative = inhibition” value is on record?
The value was 1.99%.

System: CP194
Assay: as above
Details: P. falciparum in erythrocytes, SYBR Green DNA, 72 h; series mostly up to 28.7 µM; activity, negative = inhibition: at the top concentration
How it was run: as §1

For O=C(O)[C@@H](O)[C@@H](O)[C@H](O)[C@H](O)CO, which “activity, negative = inhibition” value is on record?
Its value is -1%.

Which “activity, negative = inhibition” value does the source give for N[C@@H](Cc1ccccc1)C(=O)O here?
The value was 1.51%.

Which “activity, negative = inhibition” value does the source give for C[C@]12CC[C@H]3c4ccc(O)cc4CC[C@@H]3[C@H]1CC[C@@H]2OP(=O)(O)O here?
Its value is -5.84%.

System: CP201
Assay: as above
Details: P. falciparum in erythrocytes, SYBR Green DNA, 72 h; series mostly up to 28.7 µM; activity, negative = inhibition: at the top concentration
How it was run: as §1

Which “activity, negative = inhibition” value does the source give for O=C(O)[C@@H](O)[C@@H](O)[C@H](O)[C@H](O)CO here?
Its value is 3.47%.

For N[C@@H](Cc1ccccc1)C(=O)O, which “activity, negative = inhibition” value is on record?
The value was -0.865%.

With C[C@]12CC[C@H]3c4ccc(O)cc4CC[C@@H]3[C@H]1CC[C@@H]2OP(=O)(O)O as the compound, how does the “activity, negative = inhibition” value read?
Its value is -0.66%.

System: CP203
Assay: as above
Details: P. falciparum in erythrocytes, SYBR Green DNA, 72 h; series mostly up to 28.7 µM; activity, negative = inhibition: at the top concentration
How it was run: as §1

With O=C(O)[C@@H](O)[C@@H](O)[C@H](O)[C@H](O)CO as the compound, how does the “activity, negative = inhibition” value read?
Its value is -23%.

With N[C@@H](Cc1ccccc1)C(=O)O as the compound, how does the “activity, negative = inhibition” value read?
Its value is 0.366%.

For C[C@]12CC[C@H]3c4ccc(O)cc4CC[C@@H]3[C@H]1CC[C@@H]2OP(=O)(O)O, which “activity, negative = inhibition” value is on record?
Its value is -3.14%.

System: CP211
Assay: as above
Details: P. falciparum in erythrocytes, SYBR Green DNA, 72 h; series mostly up to 28.7 µM; activity, negative = inhibition: at the top concentration
How it was run: as §1

Which “activity, negative = inhibition” value does the source give for O=C(O)[C@@H](O)[C@@H](O)[C@H](O)[C@H](O)CO here?
The value was -6.82%.

For N[C@@H](Cc1ccccc1)C(=O)O, which “activity, negative = inhibition” value is on record?
The value was 15.1%.

With C[C@]12CC[C@H]3c4ccc(O)cc4CC[C@@H]3[C@H]1CC[C@@H]2OP(=O)(O)O as the compound, how does the “activity, negative = inhibition” value read?
Its value is 4.77%.

System: CP238
Assay: as above
Details: P. falciparum in erythrocytes, SYBR Green DNA, 72 h; series mostly up to 28.7 µM; activity, negative = inhibition: at the top concentration
How it was run: as §1

With O=C(O)[C@@H](O)[C@@H](O)[C@H](O)[C@H](O)CO as the compound, how does the “activity, negative = inhibition” value read?
Its value is -21.4%.

Which “activity, negative = inhibition” value does the source give for N[C@@H](Cc1ccccc1)C(=O)O here?
Its value is 1.81%.

With C[C@]12CC[C@H]3c4ccc(O)cc4CC[C@@H]3[C@H]1CC[C@@H]2OP(=O)(O)O as the compound, how does the “activity, negative = inhibition” value read?
Its value is 4.16%.

System: CP252
Assay: as above
Details: P. falciparum in erythrocytes, SYBR Green DNA, 72 h; series mostly up to 28.7 µM; activity, negative = inhibition: at the top concentration
How it was run: as §1

Which “activity, negative = inhibition” value does the source give for O=C(O)[C@@H](O)[C@@H](O)[C@H](O)[C@H](O)CO here?
The value was -10.7%.

With N[C@@H](Cc1ccccc1)C(=O)O as the compound, how does the “activity, negative = inhibition” value read?
The value was 0.386%.

For C[C@]12CC[C@H]3c4ccc(O)cc4CC[C@@H]3[C@H]1CC[C@@H]2OP(=O)(O)O, which “activity, negative = inhibition” value is on record?
Its value is 2.53%.

System: CP262
Assay: as above
Details: P. falciparum in erythrocytes, SYBR Green DNA, 72 h; series mostly up to 28.7 µM; activity, negative = inhibition: at the top concentration
How it was run: as §1

Which “activity, negative = inhibition” value does the source give for O=C(O)[C@@H](O)[C@@H](O)[C@H](O)[C@H](O)CO here?
The value was 0%.

For N[C@@H](Cc1ccccc1)C(=O)O, which “activity, negative = inhibition” value is on record?
Its value is -2.81%.

For C[C@]12CC[C@H]3c4ccc(O)cc4CC[C@@H]3[C@H]1CC[C@@H]2OP(=O)(O)O, which “activity, negative = inhibition” value is on record?
The value was 1.2%.

System: CP297
Assay: as above
Details: P. falciparum in erythrocytes, SYBR Green DNA, 72 h; series mostly up to 28.7 µM; activity, negative = inhibition: at the top concentration
How it was run: as §1

With O=C(O)[C@@H](O)[C@@H](O)[C@H](O)[C@H](O)CO as the compound, how does the “activity, negative = inhibition” value read?
The value was -13.6%.

Which “activity, negative = inhibition” value does the source give for N[C@@H](Cc1ccccc1)C(=O)O here?
The value was -1.61%.

For C[C@]12CC[C@H]3c4ccc(O)cc4CC[C@@H]3[C@H]1CC[C@@H]2OP(=O)(O)O, which “activity, negative = inhibition” value is on record?
Its value is -10%.

System: CP329
Assay: as above
Details: P. falciparum in erythrocytes, SYBR Green DNA, 72 h; series mostly up to 28.7 µM; activity, negative = inhibition: at the top concentration
How it was run: as §1

For O=C(O)[C@@H](O)[C@@H](O)[C@H](O)[C@H](O)CO, which “activity, negative = inhibition” value is on record?
Its value is -0.416%.

With N[C@@H](Cc1ccccc1)C(=O)O as the compound, how does the “activity, negative = inhibition” value read?
Its value is 5.12%.

With C[C@]12CC[C@H]3c4ccc(O)cc4CC[C@@H]3[C@H]1CC[C@@H]2OP(=O)(O)O as the compound, how does the “activity, negative = inhibition” value read?
The value was 3.28%.

System: ICS
Assay: as above
Details: P. falciparum in erythrocytes, SYBR Green DNA, 72 h; series mostly up to 28.7 µM; activity, negative = inhibition: at the top concentration
How it was run: as §1

For O=C(O)[C@@H](O)[C@@H](O)[C@H](O)[C@H](O)CO, which Potency is on record?
Its Potency is 2240 nM (active).

With N[C@@H](Cc1ccccc1)C(=O)O as the compound, how does the “activity, negative = inhibition” value read?
The value was 3.67%.

With C[C@]12CC[C@H]3c4ccc(O)cc4CC[C@@H]3[C@H]1CC[C@@H]2OP(=O)(O)O as the compound, how does the “activity, negative = inhibition” value read?
The value was 11.6%.

System: P93_24
Assay: as above
Details: P. falciparum in erythrocytes, SYBR Green DNA, 72 h; series mostly up to 28.7 µM; activity, negative = inhibition: at the top concentration
How it was run: as §1

For O=C(O)[C@@H](O)[C@@H](O)[C@H](O)[C@H](O)CO, which Potency is on record?
Its Potency is 10000 nM (active).

Which “activity, negative = inhibition” value does the source give for N[C@@H](Cc1ccccc1)C(=O)O here?
The value was 3.1%.

Which “activity, negative = inhibition” value does the source give for C[C@]12CC[C@H]3c4ccc(O)cc4CC[C@@H]3[C@H]1CC[C@@H]2OP(=O)(O)O here?
The value was -1.01%.
